# In the library only some 2.6% were active in any assay of this set; here they are far more common.
# KCNH2 WT inh: KCNH2 (human, wildtype) channel inhibition; Q12809; U2OS, BacMam KCNH2, thallium flux FluxOr; active compounds read low; actives 0.37% (n = 340,000); activity change, % at 1.84 µM;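 active = maximum activity change below -70%; inconclusive = maximum activity change between -70% and -50%; inactive = maximum activity change above -50%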
#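 U2OS cells transduced with wild-type KCNH2 virus are loaded with FluxOr dye for 45 min, and thallium flux is measured in kinetic reads before and after stimulation buffer. Rate constants are normalized to DMSO controls.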
# TRPV1 ag: human TRPV1 agonism. activation, % at 8.33 µM. actives 0.19% (n = 320,000). Q8NER1. AID 540275. TRPV1-expressing cells, Fluo-8 calcium influx, agonist mode; in the data active = activation above about 80%; inconclusive = between about 30% and that limit
#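 Fluo-8 calcium influx in TRPV1-expressing cells, kinetic read (ex 480/em 520 nm). Compound added and read 3 min for agonist activity, followed by capsaicin at EC20 final and 2 min further read for enhancement.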
# TRPV1 potentiator: human TRPV1 potentiation. Q8NER1. TRPV1-expressing cells, Fluo-8 calcium influx, capsaicin EC20 potentiation. potentiation, % at 8.33 µM. actives 0.02% (n = 320,000). AID 540277; in the data active = potentiation above about 80%; inconclusive = between about 30% and that limit
#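 TRPV1-expressing cells were cultured overnight at 35.5C and loaded with Fluo-8 calcium dye for 40 to 90 min at room temperature. After a 10 s baseline, compound was added and calcium influx was read kinetically for 3 min (ex 480/em 520 nm).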
# p53 reactivator: restores transcriptional activity of mutant p53; H1299 p53-A138V BP100-luciferase reporter, luminescence, 24 h; Potency, µM (series often up to 92.2 µM), usual class: activators; actives 0.063% (n = 320,000); AID 504706; active = well fitted activation curve with a large enough effect; inconclusive = small, poorly fitted or top-dose-only effect; inactive = no such curve, though single readings can be large or run the other way; also: nearly all actives have a fitted effect of over 45% in size
#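 p53-null H1299 cells stably carrying temperature-sensitive p53-A138V and a BP100-luciferase reporter were pinned with compounds (4-point, 1:5 series) and held 24 hrs at 37 deg C. Luminescence was read 10 min after detection reagent.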
# KCNH2 3.1 inh: inhibitors of human KCNH2 3.1 potassium channel isoform | U2OS KCNH2 3.1, thallium flux FluxOr; active compounds read low | activity change, % (tested at about 1.8 µM) | actives 0.95% (n = 340,000) | AID 720553;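 active = maximum activity change below -70%; inconclusive = maximum activity change from -70% to -50%; inactive = maximum activity change above -50%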;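 also: thallium influx rate constant from kinetic fluorescence after stimulation buffer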
#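 Virally transduced U2OS (3.1 isoform, 4 h infection in dark at RT) → overnight 37 C → FluxOr + Red40 in HBSS/HEPES, 45 min → stimulation buffer, 2 min kinetic read → rate constant vs DMSO controls.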
# ClpP mod: qHTS Assay for Activators of ClpP | ATP-dependent Clp protease proteolytic subunit (Bacillus subtilis (strain 168)), P80244 | purified B. subtilis ClpP, FRET peptide cleavage, 20 min | Potency, µM (titrated, usually from 57.5 µM) | actives 1.9% (n = 340,000); active = well fitted falling curve with a large enough effect; inconclusive = small, poorly fitted or top-dose-only effect; inactive = no such curve, though single readings can be large or run the other way; also: the source files actives as falling curves though it sought activators and does not explain the sign; nearly all actives have a fitted effect of over 65% in size
# Target sequence (P80244 whole entry, looked up): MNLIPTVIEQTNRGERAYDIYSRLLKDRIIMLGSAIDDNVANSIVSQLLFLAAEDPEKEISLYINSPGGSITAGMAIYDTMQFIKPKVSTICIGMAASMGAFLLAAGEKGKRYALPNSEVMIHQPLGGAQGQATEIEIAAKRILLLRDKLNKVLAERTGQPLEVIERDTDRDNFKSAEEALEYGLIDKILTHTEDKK
#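 ClpP 10 microg/mL final, pH 8 Tris/KCl buffer with BSA, glycerol, Tween-20; compound pinned in; FRET-FV substrate; RT 20 min; Ex320/Em430; ΔFRET vs ADEP 5.8 microM, DMSO, no enzyme.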
# Hits are given with their value; . = inactive; ? = inconclusive; / = not tested or not shown.
SMILES,KCNH2 WT inh,TRPV1 ag,TRPV1 potentiator,p53 reactivator,KCNH2 3.1 inh,ClpP mod
CCc1ccc(OC(C)C(=O)N2CCC(c3nc4ccccc4s3)CC2)cc1 (configuration not stated),/,/,/,/,/,.
O=C(COC(=O)c1ccccc1)NCC1COc2ccccc2O1 (configuration not stated),-245.5,/,/,/,.,.
COc1cccc(-c2nn(C)c3sc(C(=O)NCc4ccc5c(c4)OCO5)cc23)c1,.,/,/,.,-91.6,.
CCOc1ccc(N2CC(C(=O)Nc3ncccc3C)CC2=O)cc1 (configuration not stated),.,.,.,.,.,18µM
Cc1ccccc1NS(=O)(=O)c1ccc2[nH]cc(C(=O)N3CCCC3)c(=O)c2c1,/,/,/,/,/,.
CN1c2ccccc2-c2nc3ccccc3n2C1c1ccncc1 (configuration not stated),.,.,.,.,.,20µM
Cc1ccc(NC(=O)C2CCCN(C(=O)c3ccc(Cl)cc3)C2)cc1C (configuration not stated),.,?,.,.,-122,.
Cc1ccc(S(=O)(=O)c2n[nH]n3c2nc(=O)c2ccccc23)cc1,.,.,.,.,.,15.8µM
Cc1ccccc1CNC(=O)Cc1ccc(NC(=O)N2CCCCc3ccccc32)cc1,/,/,/,/,/,.
CC(C)c1nn2c(=O)cc(COC(=O)c3ccccc3NC(=O)C3CCCCC3)nc2s1,/,/,/,/,/,.
Cc1cccc(CNC(=O)c2ccc(N3Cc4ccccc4Oc4ncccc43)s2)c1,/,/,/,/,/,28µM
O=c1oc2c3c4c(cc2c2c1CCC2)OCCN4CCC3,.,.,.,.,.,18µM
COc1ccc2[nH]c(=O)c(CN(CCCN3CCOCC3)C(=O)NCc3ccccc3)cc2c1,.,.,.,.,.,16µM
Cc1ccc(S(=O)(=O)N2CN(Cc3ccco3)c3nc4ccccc4nc32)cc1,.,.,.,.,.,.
Cc1ccsc1C(=O)N1CCc2ccccc2C1,.,.,.,.,.,.
COc1ccc(CN2CCC(Oc3cc(C(=O)NC4CC4)ccc3OC)CC2)c(O)c1,-109,.,.,.,-94,.
CCCCNC(=O)c1cc2c(=O)n3cccc(C)c3nc2n1C,/,.,.,.,/,/
COc1cccc(-c2nc(-c3cccc(C)c3)nc3cc(Cl)ccc23)c1,/,/,/,/,/,.
O=c1[nH]cc(CN2CCOCC2)c(=O)[nH]1,.,/,/,/,-82,/
Cc1ccc2nc(SCC(=O)OCc3ccccc3)nc(=O)n2c1,.,.,.,.,.,28.2µM
CC(C)Oc1ccc(CNC(=O)C2CCCCN2S(=O)(=O)c2ccc(F)cc2)cc1 (configuration not stated),/,/,/,/,/,.
COc1ccc(-c2nc(-c3cccs3)c(-c3cccs3)[nH]2)cc1OC,.,.,.,.,.,35µM
COc1ccc(OCCC(=O)OCC(=O)NC2CCCCC2)cc1,.,/,/,.,.,.
CC(C)[C@H](NS(=O)(=O)c1ccccc1)C(=O)OCC(=O)N1N=C(c2ccc(Cl)cc2)CC1c1ccco1 (some centres not stated),.,.,.,.,-75,.
CN1CCCCCC1=Nc1ccc([N+](=O)[O-])cc1,.,/,/,/,.,11µM
SMILES,KCNH2 WT inh,TRPV1 ag,TRPV1 potentiator,p53 reactivator,KCNH2 3.1 inh,ClpP mod
Cc1ccccc1CSc1nc2n(n1)C(c1cccs1)C1=C(CCCC1=O)N2 (configuration not stated),.,?,.,.,.,22.4µM
Cc1onc(-c2ccccc2)c1C(=O)Nc1ccc2c(C)cc(=O)oc2c1,.,.,.,.,.,16µM
O=C(COC(=O)c1cc(S(=O)(=O)N2CCOCC2)ccc1O)NCC1CCCO1 (configuration not stated),.,.,.,.,.,35µM
COc1ccccc1OC(C)C(=O)Nc1nc(-c2ccc(S(=O)(=O)N3CCOCC3)cc2)cs1 (configuration not stated),.,.,.,.,.,.
COc1cccc(NC(=O)c2cn(C3CCCCC3)c(=O)c3c2c2ccccc2n3C)c1,/,/,/,/,/,31.6µM
Cc1[nH]c(=O)cc2ccccc12,.,.,.,.,.,22µM
CCOC(=O)CN1C(=O)C(CC)Oc2ccccc21 (configuration not stated),.,.,.,.,.,.
CCCCNCCOCCOc1ccc(Cl)cc1Br,.,.,.,.,.,.
COc1ccccc1NC(=O)CN1CCN(CC(=O)Nc2ccccc2Cl)CC1,.,.,.,.,.,.
COc1cccc(S(=O)(=O)N(C)C[C@@H]2OCc3cn(nn3)CCCC(=O)N([C@@H](C)CO)C[C@H]2C)c1,.,/,/,/,.,.
c1csc(CNc2nc(NCC3CCCCC3)c3sccc3n2)c1,/,/,/,/,/,.
COc1ccc(C(=O)N/N=C/c2ccc3cccc(OCc4ccccc4)c3n2)cc1,.,.,.,?,.,3.2µM
O=C(Cc1ccc(OCc2ccccc2)cc1)NO,/,/,/,/,/,.
COc1ccc(CCn2c(=N)c(C(=O)NC3CCCCC3)cc3c(=O)n4ccccc4nc32)cc1,?,?,.,.,-86.7,.
CCc1n[nH]c2c1C(=O)CC(C)(C)C2,.,.,.,.,.,25µM
CC1(C)S[C@@H]2[C@H](NC(=O)COc3ccccc3)C(=O)N2[C@@H]1C(=O)OCc1cccc2cccnc12,/,/,/,/,/,.
O=[N+]([O-])c1ccc2c(c1)C=C/C2=C\c1ccc(C=S)cc1,/,/,/,/,/,.
CCc1ccc2[nH]c(=O)c(CN(Cc3nnnn3C3CCCC3)C3CCCCC3)cc2c1,.,?,.,.,-189,.
Cc1ccccc1N(CC(=O)N/N=C/c1ccccc1Cl)C(=O)c1ccccc1,.,.,.,.,.,.
CCOc1ccc(-c2cc3c(=O)n(CC(=O)Nc4cc(F)ccc4C)ccn3n2)cc1,/,/,/,/,/,.
Cc1c(C(=O)N(Cc2ccccc2F)C2CCS(=O)(=O)C2)oc2ccc(F)cc12 (configuration not stated),/,/,/,/,/,.
Cc1cc(Cl)ccc1NC(=O)C(=O)NCc1ccco1,/,/,/,/,/,.
CCOP(=O)(OCC)C(Nc1ccc(F)cc1)c1ccccc1 (configuration not stated),.,.,.,.,.,/
CCC1CCCCN1c1cc(C)nc2cc(-c3cccc(C)c3)nn12 (configuration not stated),.,.,.,.,.,28µM
CC(C)C(=O)Nc1cccc(C(=O)Nc2nnc(CC(C)(C)C)s2)c1,/,/,/,/,/,.
CCCCNC(=O)c1cccc2c(=O)c(C)c(-c3ccccc3)oc12,.,.,.,.,.,28µM
O=C(Nc1ccccc1)N1CCCN(c2nccc(C(F)(F)F)n2)CC1,.,87,.,.,.,/
Cc1cccc2[nH]c(SCC(=O)N3CCOCC3)nc12,.,.,.,.,.,.
COc1ccc(CN2CCN(c3ncnc4scc(-c5ccc(F)cc5)c34)CC2)cc1,?,.,.,.,-97.1,.
COC(=O)c1cc(C)sc1NC(=O)C1C2C=CC(CC2)C1C(=O)O (configuration not stated),.,.,.,.,.,.

# Screening results deposited in PubChem BioAssay by National Center for Advancing Translational Sciences (NCATS).
